This passage reports Potency results from PubChem BioAssay (NCATS).

“And” between values parts separate entries of the source, which are not always exact repeats. Equal entries are not always repeated. Results filed as inconclusive are left out. The source holds several records for some structures; these can differ, active in one and inactive in another. The source made the active and inactive calls. Unless noted, calls follow the shape of the dose curve; as a rule, active = well fitted curve in the direction sought with a large enough effect; inconclusive = small, poorly fitted or top-dose-only effect, or another doubt; inactive = no such curve, though single readings can be large; an effect the other way counts as inactive or inconclusive.

The target of assay [1] is Calcium and integrin-binding protein 1 (Homo sapiens) (UniProt Q99828). Put plainly: Primary qHTS for Identification of Calcium Integrin Binding Protein 1 (CIB1) Competitor (AID 1508620).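 Also: GST tagged CIB1 binding a fluorescein labelled alphaIIb integrin peptide tracer; top concentration of the series differs between compounds.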 In outline:
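Fluorescence polarization competition: CIB1-GST (1 uM final) preincubated with compound 15 min at room temperature, then FITC-labeled alphaIIb peptide (100 nM final) added for another 15 min. Polarization read at Ex 480/Em 540.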

The target of assay [2] is Cytochrome P450 2D6 (Homo sapiens) (UniProt P10635). Put plainly: Cytochrome P450 family 2 subfamily D member 6 (CYP2D6) small molecule antagonists: luciferase biochemical (cell-free) qHTS assay (AID 1645840; active = well fitted curve in the direction sought with a large enough effect in the repeat runs; an effect the other way counts as inactive or inconclusive; also: nearly all actives have a fitted effect of over 55% in size; also: potency is read from the fitted curve at half-maximal effect). The procedure, abridged: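 P450-Glo luminescent screen: recombinant CYP2D6 enzyme–proluciferin substrate mix preincubated with compound 10 min at room temperature, then NADPH regeneration added for 1 h at room temperature. Detection reagent added for 20 min; luciferin light read as relative luminescence units.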
Chain of Cytochrome P450 2D6 (Homo sapiens) (P10635 whole entry, looked up): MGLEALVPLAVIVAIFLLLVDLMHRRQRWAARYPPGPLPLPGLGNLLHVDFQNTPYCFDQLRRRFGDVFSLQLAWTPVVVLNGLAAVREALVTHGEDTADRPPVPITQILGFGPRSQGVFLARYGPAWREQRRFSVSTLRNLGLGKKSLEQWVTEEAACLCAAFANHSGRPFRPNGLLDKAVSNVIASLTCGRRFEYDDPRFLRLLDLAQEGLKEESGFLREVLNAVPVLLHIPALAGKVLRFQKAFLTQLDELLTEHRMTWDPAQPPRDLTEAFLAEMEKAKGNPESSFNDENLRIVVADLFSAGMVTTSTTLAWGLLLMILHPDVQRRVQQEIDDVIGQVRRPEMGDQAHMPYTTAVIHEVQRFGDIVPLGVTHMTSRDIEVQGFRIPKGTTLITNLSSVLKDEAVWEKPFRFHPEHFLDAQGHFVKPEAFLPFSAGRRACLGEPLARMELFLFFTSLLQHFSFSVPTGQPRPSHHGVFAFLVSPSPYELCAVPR

Assay [3] concerns the target Cytochrome P450 2C9 (Homo sapiens) (UniProt P11712). Put plainly: Cytochrome P450 family 2 subfamily C member 9 (CYP2C9) small molecule antagonists: luciferase biochemical (cell-free) qHTS assay (AID 1645842; active = well fitted curve in the direction sought with a large enough effect in the repeat runs; an effect the other way counts as inactive or inconclusive; also: nearly all actives have a fitted effect of over 55% in size; also: potency is read from the fitted curve at half-maximal effect). The procedure, abridged:
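Luminescence, after 20 min with luciferin detection reagent, reflected CYP2C9 turnover during a 1 h NADPH-driven reaction at 37C. Enzyme-substrate mix contained 0.4% bovine serum albumin and was preincubated with compound 10 min at room temperature.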

Assay [4] can be described thus: Primary qHTS for inhibitors of nuclear receptor binding SET domain protein 2 (NSD2) in an isogenic RCH-ACV NSD2 p.E1099K mutant (9B) (AID 1645876). Also: nearly all actives have a fitted effect of over 70% in size. Also: potency is read from the fitted curve at half-maximal effect.
Assay [5] in a line: Primary qHTS for inhibitors of nuclear receptor binding SET domain protein 2 (NSD2) in an RCH-ACV wild type WT cells (2C) (AID 1645877). Also: nearly all actives have a fitted effect of over 70% in size. Also: potency is read from the fitted curve at half-maximal effect.

Chain of Cytochrome P450 2C9 (Homo sapiens) (P11712 whole entry, looked up): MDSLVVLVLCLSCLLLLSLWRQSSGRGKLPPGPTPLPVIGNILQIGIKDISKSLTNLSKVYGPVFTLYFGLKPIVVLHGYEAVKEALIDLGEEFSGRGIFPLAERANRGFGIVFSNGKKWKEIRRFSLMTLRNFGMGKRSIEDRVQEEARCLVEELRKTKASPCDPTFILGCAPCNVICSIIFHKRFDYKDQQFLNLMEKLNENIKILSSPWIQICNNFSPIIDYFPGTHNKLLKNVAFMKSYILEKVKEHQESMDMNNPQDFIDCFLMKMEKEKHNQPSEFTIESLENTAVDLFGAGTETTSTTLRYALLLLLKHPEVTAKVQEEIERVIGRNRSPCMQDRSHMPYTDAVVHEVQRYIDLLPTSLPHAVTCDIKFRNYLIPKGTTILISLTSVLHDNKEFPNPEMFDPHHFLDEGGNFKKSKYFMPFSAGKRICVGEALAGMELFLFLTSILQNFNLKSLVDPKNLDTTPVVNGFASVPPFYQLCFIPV
Chain of Calcium and integrin-binding protein 1 (Homo sapiens) (Q99828 whole entry, looked up): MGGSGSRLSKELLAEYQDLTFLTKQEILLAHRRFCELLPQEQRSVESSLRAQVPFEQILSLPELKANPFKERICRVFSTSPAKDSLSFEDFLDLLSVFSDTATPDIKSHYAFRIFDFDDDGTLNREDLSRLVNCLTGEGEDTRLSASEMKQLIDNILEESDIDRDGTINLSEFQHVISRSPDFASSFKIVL

For `COc1cc(Br)c(S(=O)(=O)Nc2ccc(Cl)c(O[C@@H]3CCN(C)C3)c2)cc1OC`, the Potency result in assay [1] was “inactive”. The Potency in assay [2] was 15.1 µM (active); in assay [3], 10.7 µM (active); in assay [4], 12.9 µM (active); in assay [5] it was 11.5 µM (active).
Take `CNc1cccc(CCOc2ccc3c(c2)CN(CC(F)(F)F)C(=O)[C@H](CC(=O)O)C3)n1`: the Potency entry in assay [1], in assay [2], in assay [3], in assay [4] and in assay [5] was “inactive” in each case.
`O=C(NCCN1CCN(c2cccc3c2OCCO3)CC1)c1ccc(F)cc1`: the Potency entry in assay [1], in assay [4] and in assay [5] was “inactive” throughout. Also, the figures for the Potency in assay [2] and in assay [3] were 12 µM (active) and 19 µM (active), respectively.
As for `Nc1nc2c(c(N3CC[C@@H](N)C3)n1)CCCc1ccccc1-2`, the Potency result in assay [1] and in assay [3] was “inactive” throughout. Further, the Potency in assay [2] is 3.38 µM (active); in assay [4], 20.5 µM (active); in assay [5] it was 18.3 µM (active).
Regarding `COC(=O)c1ccc2c(c1)[nH]c1ncnc(NCCCN3CCCCC3)c12`, the Potency result in assay [1], in assay [2] and in assay [3] was “inactive” in each case. Moreover, the Potency in assay [4] and in assay [5] was 16.3 µM (active) in each case.
Turning to `O=C(c1ccccn1)N(Cc1cccs1)C1(C(=O)NC2CCCCC2)CCCCC1`, the Potency result in assay [1], in assay [2], in assay [4] and in assay [5] was “inactive” throughout. Also, the Potency in assay [3] is 9.52 µM (active).
For the compound `Cc1cc(F)ccc1[C@H]1C[C@@H](N2CCN3C(=O)CC[C@H]3C2)CCN1C(=O)N(C)[C@H](C)c1cc(C(F)(F)F)cc(C(F)(F)F)c1`, the Potency entry in assay [1] is “inactive”. Moreover, the Potency in assay [2] was 13.5 µM (active); in assay [3], 10.7 µM (active); in assay [4], 23 µM (active); in assay [5], 14.5 µM (active).
For the compound `O=C(Nc1nnc(-c2ccc3c(c2)OCCO3)o1)C1CCCCC1`, the Potency entry in assay [1], in assay [2], in assay [3], in assay [4] and in assay [5] was “inactive” in each case.
Consider `CC(C)(C)c1ccc(C(=O)Nc2cn3cc(-n4ccnc4)ccc3n2)cc1`, for which the Potency result in assay [1], in assay [2], in assay [4] and in assay [5] was “inactive” each time. Further, in assay [3], the Potency was 7.56 µM (active).
Take `COC(=O)C(Cc1ccc(OCCn2c(=O)sc3cc(C(=O)c4ccccc4)ccc32)cc1)C(=O)OC`: the Potency result in assay [1], in assay [2], in assay [4] and in assay [5] was “inactive” each time. For the same compound, in assay [3], the Potency is 2.13 µM (active).
Regarding `Cc1cc(N2CCN(C(=O)Oc3ccc(-c4ccccc4)cn3)CC2)c2ccccc2n1`, in assay [1], the Potency result was “inactive”. In addition, the Potency in assay [2] is 15.1 µM (active); in assay [3], 26.8 µM (active); in assay [4], 12.9 µM (active); in assay [5] it was 12.9 µM (active).
Turning to `O=C(NCC1(N2CCN(c3ccccc3)CC2)CCOCC1)c1cccnc1Sc1ccccc1`, the Potency entry in assay [1], in assay [2], in assay [4] and in assay [5] was “inactive” in each case. Besides, the Potency in assay [3] is 3.79 µM (active).
As to `COc1cc2ncnc(Nc3cccc(I)c3)c2cc1OC`, the Potency result in assay [1] was “inactive”. Moreover, the Potency in assay [2] is 12 µM (active); in assay [3], 13.5 µM (active); in assay [4], 16.3 µM (active); in assay [5], 14.5 µM (active) and inactive.
As to `CCOC(=O)N1CCC(N2CCC[C@@H](NC(=O)c3ccccc3C)C2)CC1`, the Potency result in assay [1], in assay [3], in assay [4] and in assay [5] was “inactive” throughout. Moreover, in assay [2], the Potency was 16.9 µM (active).
`Cc1ccccc1CN1CCn2c1nc1c(c2=O)CN(Cc2ccccc2)CC1`: the Potency entry in assay [1], in assay [4] and in assay [5] was “inactive” throughout. Further, the values for the Potency in assay [2] and in assay [3] were 13.5 µM (active) and 8.49 µM (active), respectively.
`CCNC(=O)c1noc(-c2cc(Cl)c(O)cc2O)c1-c1ccc(OC)cc1`: the Potency result in assay [1] is “inactive”. The Potency in assay [2] was 26.8 µM (active); in assay [3], 3.38 µM (active); in assay [4], 0.129 µM (active); in assay [5] it was 0.115 µM (active).
`C=CC(=O)Nc1cccc(Nc2nc(Nc3ccc(NC4CN(CCF)C4)cc3OC)ncc2C(F)(F)F)c1`: the Potency result in assay [1] is “inactive”. Further, the Potency was 13.5 µM (active) in assay [2]; 0.268 µM (active) in assay [3]; 4.59 µM (active) and 5.9 µM (active) in assay [4]; 4.09 µM (active) and 6.61 µM (active) in assay [5].
Regarding `COC1CCN(C(=O)c2cc(Cc3n[nH]c(=O)c4ccccc34)ccc2F)CC1`, the Potency result in assay [1] and in assay [2] was “inactive” in each case. Also, the Potency in assay [3] is 23.9 µM (active); in assay [4], 13.2 µM (active); in assay [5], 8.33 µM (active).
As to `O=C(Nc1ccc(-c2ccnc(Nc3ccc(N4CCOCC4)cc3)n2)cc1)C1CCCN1` (stereo not given), the Potency entry in assay [1] and in assay [2] was “inactive” in each case. Moreover, the Potency is 2.13 µM (active) in assay [3], 4.61 µM (active) in assay [4] and 4.11 µM (active) in assay [5].
Turning to `Nc1nc2c(cnn2CCCc2ccc(O)cc2)c2nc(-c3ccco3)nn12`, the Potency entry in assay [1], in assay [2], in assay [4] and in assay [5] was “inactive” throughout. The Potency in assay [3] is 3.01 µM (active).
With `COc1ccc(CNc2nc(N(CCO)CCO)nc3c2ncn3C(C)C)cc1`, the Potency entry in assay [1] and in assay [2] was “inactive” each time. The Potency in assay [3] is 3.79 µM (active); in assay [4], 7.42 µM (active); in assay [5], 5.25 µM (active).
On to `COc1ccc(Oc2c(Cl)cnn(-c3cc(C)cc(C)c3)c2=O)cc1`, for which the Potency result in assay [1] and in assay [2] was “inactive” each time. The Potency in assay [3] was 12 µM (active); in assay [4], 11.5 µM (active); in assay [5] it was 4.09 µM (active).
Regarding `COc1cc(N2CCC(N)CC2)ccc1Nc1ncc(Cl)c(-c2c[nH]c3ccccc23)n1`, in assay [1], the Potency result was “inactive”. Besides, the Potency in assay [2] is 21.3 µM (active); in assay [3], 3.01 µM (active); in assay [4] it was 1.45 µM (active) and 1.66 µM (active); in assay [5] it was 1.63 µM (active) and 2.35 µM (active).
